According to PubChem BioAssay (NCI):
Compounds without any hit were thinned out: in the full panel of roughly 83,000, 20% have a hit.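 Growth was measured after 48 h exposure to one concentration of compound in 96-well plates. Values under 10 count as active.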 Active and inactive are the calls of the source.

Key:
Assay in all cases: NCI-60 one-dose screen, 48 h (100 = growth as untreated, 0 = no growth, -100 = all killed)
Settings in all cases: 10 µM unless noted
NCI-H23 lung = system: NCI-H23 lung
NCI-H226 lung = system: NCI-H226 lung
NCI-H322M lung = system: NCI-H322M lung
HOP-62 NSCLC = system: HOP-62 NSCLC
NCI-H460 lung = system: NCI-H460 lung
HOP-92 NSCLC = system: HOP-92 NSCLC
NCI-H522 lung = system: NCI-H522 lung
A549/ATCC NSCLC = system: A549/ATCC NSCLC
786-0 renal = system: 786-0 renal
COLO 205 colon = system: COLO 205 colon
DU-145 prostate = system: DU-145 prostate
K-562 leukemia = system: K-562 leukemia
MALME-3M melanoma = system: MALME-3M melanoma
MDA-MB-231 breast = system: MDA-MB-231 breast
RXF 393 renal = system: RXF 393 renal
SF-268 CNS = system: SF-268 CNS
SF-295 CNS = system: SF-295 CNS
SF-539 CNS = system: SF-539 CNS
UACC-257 melanoma = system: UACC-257 melanoma
M14 melanoma = system: M14 melanoma

Measured: growth

CCN(CCO)CC(C)Nc1ccc([N+](=O)[O-])c2sc3ccccc3c(=O)c12 (stereo not drawn)
active: NCI-H460 lung 9.73% | HOP-92 NSCLC -0.953% | RXF 393 renal 9.27%
inactive: NCI-H23 lung 40.2% | NCI-H226 lung 14.4% | NCI-H322M lung 15.6% | HOP-62 NSCLC 36.9% | NCI-H522 lung 15.3% | A549/ATCC NSCLC 12.2% | 786-0 renal 34.3% | COLO 205 colon 15% | DU-145 prostate 41.3% | K-562 leukemia 12.5% | MALME-3M melanoma 13.4% | MDA-MB-231 breast 48.8% | SF-268 CNS 36.1% | SF-295 CNS 17.4% | SF-539 CNS 25% | UACC-257 melanoma 31.5% | M14 melanoma 29.3%

Cc1ncc(C(=O)Nc2ccc(CN3CCN(C)CC3)c(C(F)(F)F)c2)cc1C#Cc1cnc(N)c2cnccc12
active: NCI-H23 lung 9.05% | HOP-62 NSCLC -21.8% | NCI-H460 lung -53.9% | NCI-H522 lung -0.528% | COLO 205 colon -27% | MALME-3M melanoma -26.1% | MDA-MB-231 breast -63.4% | RXF 393 renal -34.3% | SF-539 CNS -76.2% | UACC-257 melanoma -16.8% | M14 melanoma -78.5%
inactive: NCI-H226 lung 12.1% | NCI-H322M lung 14.8% | HOP-92 NSCLC 34.2% | A549/ATCC NSCLC 13.3% | 786-0 renal 14% | DU-145 prostate 13.5% | K-562 leukemia 25.1% | SF-268 CNS 14.6% | SF-295 CNS 23.6%

CCOC(=O)C/C(=N\Nc1cc(=O)[nH]c2ccc(Cl)cc12)C(=O)OCC
inactive: NCI-H23 lung 95.3% | NCI-H226 lung 98.2% | NCI-H322M lung 91.3% | HOP-62 NSCLC 101% | NCI-H460 lung 103% | HOP-92 NSCLC 87.5% | NCI-H522 lung 105% | A549/ATCC NSCLC 100% | 786-0 renal 106% | COLO 205 colon 121% | DU-145 prostate 106% | K-562 leukemia 43.9% | MALME-3M melanoma 95.8% | MDA-MB-231 breast 98.8% | RXF 393 renal 110% | SF-268 CNS 98.6% | SF-295 CNS 103% | SF-539 CNS 98.8% | UACC-257 melanoma 105% | M14 melanoma 95.5%

COC(=O)c1nc(-c2ccccc2)oc1S(=O)(=O)N1CCC(C(N)=O)CC1
active: NCI-H522 lung 0.81%
inactive: NCI-H23 lung 90.4% | NCI-H226 lung 85.2% | NCI-H322M lung 93.6% | HOP-62 NSCLC 104% | NCI-H460 lung 102% | HOP-92 NSCLC 23.7% | A549/ATCC NSCLC 98.8% | 786-0 renal 51.9% | COLO 205 colon 20.6% | DU-145 prostate 55.1% | K-562 leukemia 14.8% | MALME-3M melanoma 46.1% | MDA-MB-231 breast 76% | RXF 393 renal 47.4% | SF-268 CNS 85.9% | SF-295 CNS 107% | SF-539 CNS 63.2% | UACC-257 melanoma 69.2% | M14 melanoma 48.1%

O=C(CN1C(=O)NC2NC(=O)NC21)N/N=C/c1ccc(Cl)cc1Cl (stereo not drawn)
inactive: NCI-H23 lung 102% | NCI-H226 lung 95.6% | NCI-H322M lung 104% | HOP-62 NSCLC 114% | NCI-H460 lung 105% | HOP-92 NSCLC 125% | NCI-H522 lung 93.3% | A549/ATCC NSCLC 110% | 786-0 renal 96.6% | COLO 205 colon 125% | DU-145 prostate 113% | K-562 leukemia 105% | MALME-3M melanoma 106% | MDA-MB-231 breast 109% | RXF 393 renal 117% | SF-268 CNS 99.6% | SF-295 CNS 101% | SF-539 CNS 93.3% | UACC-257 melanoma 114% | M14 melanoma 104%

COCCCOc1cc(C[C@@H](C[C@H](N)[C@@H](O)C[C@H](C(=O)NCC(C)(C)C(N)=O)C(C)C)C(C)C)ccc1OC
inactive: NCI-H23 lung 99.4% | NCI-H226 lung 102% | NCI-H322M lung 114% | HOP-62 NSCLC 114% | NCI-H460 lung 112% | HOP-92 NSCLC 84.5% | NCI-H522 lung 101% | A549/ATCC NSCLC 103% | 786-0 renal 103% | COLO 205 colon 112% | DU-145 prostate 124% | K-562 leukemia 103% | MALME-3M melanoma 109% | MDA-MB-231 breast 102% | RXF 393 renal 104% | SF-268 CNS 117% | SF-295 CNS 93% | SF-539 CNS 103% | UACC-257 melanoma 104% | M14 melanoma 109%

Oc1c(CN2CCCC2)cc(COCc2ccccc2)c2cccnc12
active: HOP-62 NSCLC 1.77% | NCI-H460 lung 3.04% | NCI-H522 lung -2.04% | A549/ATCC NSCLC 8.85% | 786-0 renal 5.96% | SF-539 CNS -5.32% | UACC-257 melanoma -16.1% | M14 melanoma -2.08%
inactive: NCI-H23 lung 31.3% | NCI-H226 lung 18.1% | NCI-H322M lung 16.7% | HOP-92 NSCLC 14.7% | COLO 205 colon 71.4% | DU-145 prostate 30.4% | K-562 leukemia 12.2% | MALME-3M melanoma 30.8% | MDA-MB-231 breast 35.9% | RXF 393 renal 46.5% | SF-268 CNS 23.2% | SF-295 CNS 18.3%

O=C(CCCCCCCCC(=O)N/N=C\c1cc(Cl)ccc1O)N/N=C\c1cc(Cl)ccc1O
active: NCI-H460 lung 7.22%
inactive: NCI-H23 lung 47.9% | NCI-H226 lung 15.4% | NCI-H322M lung 41.1% | HOP-62 NSCLC 30.7% | HOP-92 NSCLC 47.6% | NCI-H522 lung 34.3% | A549/ATCC NSCLC 38.2% | 786-0 renal 16.3% | COLO 205 colon 36.9% | DU-145 prostate 30.5% | K-562 leukemia 23.7% | MALME-3M melanoma 37.6% | MDA-MB-231 breast 37% | RXF 393 renal 46.7% | SF-268 CNS 28.3% | SF-295 CNS 21.9% | SF-539 CNS 15.6% | UACC-257 melanoma 23.6% | M14 melanoma 17.7%

C/C(=N\Nc1nc(C)cs1)c1cc2ccccc2o1
inactive: NCI-H23 lung 86.9% | NCI-H226 lung 76.7% | NCI-H322M lung 93.1% | HOP-62 NSCLC 63.6% | NCI-H460 lung 95.6% | HOP-92 NSCLC 87.3% | NCI-H522 lung 66.3% | A549/ATCC NSCLC 88% | 786-0 renal 104% | COLO 205 colon 110% | DU-145 prostate 107% | K-562 leukemia 78.4% | MALME-3M melanoma 93.8% | MDA-MB-231 breast 79.9% | RXF 393 renal 120% | SF-268 CNS 97.9% | SF-295 CNS 94.7% | SF-539 CNS 94.8% | UACC-257 melanoma 102% | M14 melanoma 95.4%

CCOc1ccc(/C=N\N=C\c2ccc(OCC)cc2)cc1
inactive: NCI-H23 lung 79.5% | NCI-H226 lung 89.1% | NCI-H322M lung 99.1% | HOP-62 NSCLC 93% | NCI-H460 lung 51.7% | HOP-92 NSCLC 84.4% | NCI-H522 lung 51.9% | A549/ATCC NSCLC 94.2% | 786-0 renal 105% | COLO 205 colon 96.6% | DU-145 prostate 17% | K-562 leukemia 86.7% | MALME-3M melanoma 115% | MDA-MB-231 breast 83.6% | RXF 393 renal 84.9% | SF-268 CNS 94% | SF-295 CNS 95.9% | SF-539 CNS 96.4% | UACC-257 melanoma 99% | M14 melanoma 85.3%

CNCc1cccc2c1OCCOCCN(C)C(=O)CN(C)S(=O)(=O)c1ccc(cc1)-c1cnc(N)c(n1)C(=O)N2
inactive: NCI-H322M lung 40.4% | HOP-92 NSCLC 46.5% | NCI-H522 lung 23.5% | A549/ATCC NSCLC 11.9% | COLO 205 colon 19.9% | MDA-MB-231 breast 67.6% | SF-268 CNS 28.3% | SF-295 CNS 36.1% | UACC-257 melanoma 41.6%
active: NCI-H23 lung 6.92% | NCI-H226 lung -33.3% | HOP-62 NSCLC -6.9% | NCI-H460 lung -40.9% | 786-0 renal -40.3% | DU-145 prostate 7.84% | K-562 leukemia -39.5% | MALME-3M melanoma -85.3% | RXF 393 renal -0.929% | SF-539 CNS -50.7% | M14 melanoma 2.41%

Nc1c(C(=O)Nc2ccccn2)sc2nc3c(cc12)C(O)CCC3 (stereo not drawn)
active: RXF 393 renal 4.65% | SF-295 CNS 4.92% | SF-539 CNS 8.44%
inactive: NCI-H23 lung 45.1% | NCI-H226 lung 57.7% | NCI-H322M lung 36.5% | NCI-H460 lung 13.7% | HOP-92 NSCLC 50.9% | NCI-H522 lung 11.8% | A549/ATCC NSCLC 36.4% | 786-0 renal 32.9% | COLO 205 colon 23.6% | DU-145 prostate 25% | K-562 leukemia 20.6% | MALME-3M melanoma 60.8% | MDA-MB-231 breast 67.1% | SF-268 CNS 44% | UACC-257 melanoma 53.2% | M14 melanoma 21.1%

S=c1[nH]c2cc(Cl)ccc2o1
inactive: NCI-H23 lung 104% | NCI-H226 lung 104% | NCI-H322M lung 107% | NCI-H460 lung 100% | HOP-92 NSCLC 82.6% | NCI-H522 lung 102% | A549/ATCC NSCLC 118% | 786-0 renal 92.7% | COLO 205 colon 110% | DU-145 prostate 102% | K-562 leukemia 90.7% | MALME-3M melanoma 102% | MDA-MB-231 breast 89% | RXF 393 renal 104% | SF-268 CNS 105% | SF-295 CNS 99.2% | SF-539 CNS 106% | UACC-257 melanoma 113% | M14 melanoma 94.3%
